In PubChem BioAssay (EPA / NIEHS):
Where “and” joins values, the source holds several entries; their conditions need not be identical. Equal values may be shown once. Calls of active or inactive are those of the source. Rule for the calls: active = hit-call score of the fitted dose curve at least 0.9, where 1 is the maximum; inactive = score below 0.9.

Experiment: CCTE_Shafer_MEA_acute_burst_percentage_std: CCTE's Neural Acute Assay for Standard Deviation of Burst Percentage, Shafer Lab (AID 2284018);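 note: fitted in the negative direction so actives lower burst percentage SD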
Procedure, shortened: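 Primary rat cortical neurons on 16-electrode MEA wells were recorded 40 min at baseline (DIV 13 or 15), then 40 min after compound (0.03-40 uM), at 37 C. Well value is SD across electrodes of spikes-in-bursts/total spikes; endpoint is percent change, DMSO-referenced.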

Row | Structure (SMILES) | outcome | AC50
1 | O=c1c(-c2ccc(O)cc2)coc2cc(O)ccc12 | inactive | 
2 | O=C(O)c1ccccc1C(c1ccc(O)cc1)c1ccc(O)cc1 | inactive | 
3 | CCc1ccc(CCOc2ccc(CC3SC(=O)NC3=O)cc2)nc1 (configuration not stated) | inactive | 
4 | OC1CCC(C2CCCCC2)CC1 (configuration not stated) | inactive | 
5 | CC(C)CCCCCCOC(=O)CCCCC(=O)OCCCCCCC(C)C | inactive | 
6 | CCC(=C(c1ccc(O)cc1)c1ccc(OCCN(C)C)cc1)c1ccccc1 | inactive | 
7 | Cc1cc(CCN2CCN(c3nsc4ccccc34)CC2)cc2c1NC(=O)CC2(C)C | inactive | 
8 | CN(C)C=O | inactive | 
9 | OCCC(F)(F)C(F)(F)C(F)(F)C(F)(F)C(F)(F)C(F)(F)C(F)(F)C(F)(F)F | inactive | 
10 | CN1CCC[C@H]1c1cccnc1 | inactive | 
11 | CCCOc1sc(C(=O)N2CCC(c3cc(CN)ccc3F)CC2)c(C)c1Br | inactive | 
12 | NC(=O)N(O)[C@@H]1C=C[C@H](Oc2cccc(Oc3ccc(F)cc3)c2)C1 | inactive | 
13 | CC(C)(C)c1cc(C(C)(C)C)c(O)c(C(C)(C)C)c1 | inactive | 
14 | CC#C[C@]1(O)CC[C@H]2[C@@H]3CCC4=CC(=O)CCC4=C3[C@@H](c3ccc(N(C)C)cc3)C[C@@]21C |  | 4.22 µM (active) and 6.02 µM (active)
15 | CC(=O)NC1(c2cccc(F)c2)CCN(CC[C@@]2(c3ccc(Cl)c(Cl)c3)CN(c3ccccc3)C(=O)CO2)CC1 |  | 20 µM (active)
16 | Oc1cc2ccccc2c2ccccc12 | inactive | 
17 | CCCCCCCCCCCCN1CCCC1=O | inactive | 
18 | CN1CCN(c2ccccc2/C=C2\SCCN(c3ccc(Cl)c(Cl)c3)C2=O)CC1 | inactive | 
19 | CC[C@H](c1ccc(O)cc1)[C@@H](CC)c1ccc(O)cc1 | inactive | 
20 | CCCCCCCCCCCCc1ccccc1S(=O)(=O)O | inactive | 
21 | CCCCCCCCCCCCCCCS(=O)(=O)Oc1ccccc1 | inactive | 

Experiment: CCTE_Shafer_MEA_acute_per_network_burst_spike_number_mean: CCTE's Neural Acute Assay for Average Number of Spikes in a Network Burst, Shafer Lab (AID 2284019);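 for AC50: curve fitted for loss of signal so actives reduce spikes per network burst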
Procedure, shortened: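 Primary rat cortical neurons on 16-electrode MEA wells, DIV 13 or 15, 37 C; 40-min baseline then 40-min recording with compound (0.03-40 uM). Spikes per network burst (total spikes/number of bursts) expressed as percent change from baseline, DMSO reference.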

Row | Structure (SMILES) | AC50 | outcome
22 | O=c1c(-c2ccc(O)cc2)coc2cc(O)ccc12 | 4.06 µM (active) | 
23 | O=C(O)c1ccccc1C(c1ccc(O)cc1)c1ccc(O)cc1 | 20 µM (active) | 
24 | CCc1ccc(CCOc2ccc(CC3SC(=O)NC3=O)cc2)nc1 (configuration not stated) |  | inactive
25 | OC1CCC(C2CCCCC2)CC1 (configuration not stated) |  | inactive
26 | CC(C)CCCCCCOC(=O)CCCCC(=O)OCCCCCCC(C)C |  | inactive
27 | CCC(=C(c1ccc(O)cc1)c1ccc(OCCN(C)C)cc1)c1ccccc1 |  | inactive
28 | Cc1cc(CCN2CCN(c3nsc4ccccc34)CC2)cc2c1NC(=O)CC2(C)C |  | inactive
29 | CN(C)C=O |  | inactive
30 | OCCC(F)(F)C(F)(F)C(F)(F)C(F)(F)C(F)(F)C(F)(F)C(F)(F)C(F)(F)F |  | inactive
31 | CN1CCC[C@H]1c1cccnc1 |  | inactive
32 | CCCOc1sc(C(=O)N2CCC(c3cc(CN)ccc3F)CC2)c(C)c1Br |  | inactive
33 | NC(=O)N(O)[C@@H]1C=C[C@H](Oc2cccc(Oc3ccc(F)cc3)c2)C1 |  | inactive
34 | CC(C)(C)c1cc(C(C)(C)C)c(O)c(C(C)(C)C)c1 |  | inactive
35 | CC#C[C@]1(O)CC[C@H]2[C@@H]3CCC4=CC(=O)CCC4=C3[C@@H](c3ccc(N(C)C)cc3)C[C@@]21C |  | inactive
36 | CC(=O)NC1(c2cccc(F)c2)CCN(CC[C@@]2(c3ccc(Cl)c(Cl)c3)CN(c3ccccc3)C(=O)CO2)CC1 |  | inactive
37 | Oc1cc2ccccc2c2ccccc12 |  | inactive
38 | CCCCCCCCCCCCN1CCCC1=O |  | inactive
39 | CN1CCN(c2ccccc2/C=C2\SCCN(c3ccc(Cl)c(Cl)c3)C2=O)CC1 | 0.207 µM (active) | 
40 | CC[C@H](c1ccc(O)cc1)[C@@H](CC)c1ccc(O)cc1 |  | inactive
41 | CCCCCCCCCCCCc1ccccc1S(=O)(=O)O |  | inactive
42 | CCCCCCCCCCCCCCCS(=O)(=O)Oc1ccccc1 |  | inactive
